Hits are enriched below; roughly 11% of the tested compounds scored in any of these assays.
G9a inh = qHTS Assay for Inhibitors of Histone Lysine Methyltransferase G9a. Potency, µM (series often up to 102 µM), for the others: at the top dose activity, negative = inhibition, actives largely listed as inhibitors. 8.8% of 350,000 active. G9a H3K9 monomethylation, AlphaScreen, 2 h. AID 504332, 2011; further: on the % scale 0 is the no-effect control and ±100 the full control effect; nearly all actives have a fitted effect of over 75% in size
Target sequence (Q96KQ7 913-1193 limits assumed): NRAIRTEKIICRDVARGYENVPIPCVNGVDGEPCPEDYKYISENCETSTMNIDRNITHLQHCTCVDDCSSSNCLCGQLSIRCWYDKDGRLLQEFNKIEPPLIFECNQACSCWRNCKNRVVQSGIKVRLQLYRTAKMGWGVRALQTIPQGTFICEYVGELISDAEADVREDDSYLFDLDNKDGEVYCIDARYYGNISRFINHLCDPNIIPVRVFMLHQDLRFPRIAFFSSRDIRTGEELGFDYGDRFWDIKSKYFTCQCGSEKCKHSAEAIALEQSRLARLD
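G9a (20 nM) preincubated 15 min RT with compounds, then 500 nM biotinylated H3K9 peptide and 20 uM SAM added; 2 h RT reaction. Monomethyl-H3K9 product detected by AlphaScreen with anti-H3K9me1 antibody, streptavidin donor and anti-rabbit IgG acceptor beads.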
L3MBTL1 inh = qHTS Assay for the Inhibitors of L3MBTL1 | Lethal(3)malignant brain tumor-like protein 1 (Homo sapiens), Q9Y468 | AlphaScreen L3MBTL1–H3K9me1 peptide binding | Potency, µM (series often up to 57.1 µM), for the others: at the highest dose activity, negative = inhibition, actives largely listed as inhibitors | 0.66% of 230,000 active | AID 485360, 2010; further: on the % scale 0 is the no-effect control and ±100 the full control effect; nearly all actives have a fitted effect of over 60% in size
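Displacement of a biotinylated histone H3(1-15) peptide monomethylated at Lys9 (75 nM) from L3MBTL1 (50 nM) was measured by AlphaScreen after a 30 min room-temperature compound incubation; cefsulodin titration served as intraplate control.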
JMJD2A Tudor inh = qHTS Assay for Inhibitors of JMJD2A-Tudor Domain; Lysine-specific demethylase 4A (Homo sapiens), O75164; AlphaScreen JMJD2A-Tudor / H3K4me3 peptide binding; Potency, µM (series often up to 114 µM), inactives show at the top dose activity change, negative = inhibition, hits mostly inhibitors; 4.4% of 390,000 active; AID 504339, 2011; further: on the % scale 0 is the no-effect control and ±100 the full control effect; nearly all actives have a fitted effect of over 50% in size
BAZ2B inh = qHTS Assay for Inhibitors of BAZ2B; Bromodomain adjacent to zinc finger domain protein 2B (Homo sapiens), Q9UIF8; 4.4% of 360,000 active; AlphaScreen BAZ2B-H3K14Ac peptide displacement; Potency, µM (top dose mostly 114 µM), inactives show top-dose activity change, negative = inhibition, actives largely listed as inhibitors; further: on the % scale 0 is the no-effect control and ±100 the full control effect; nearly all actives have a fitted effect of over 60% in size
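AlphaScreen luminescence quantifies BAZ2B engagement of H3K14Ac peptide; the protein and biotinylated peptide are both at 50 nM final, buffer PBS pH 7.4 with 0.01% Tween-20, all steps at room temperature.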
HP1b binding inh = HTS for Inhibitors of HP1-beta Chromodomain Interactions with Methylated Histone Tails; Potency, µM (titrated, usually from 114 µM), for the others: at the highest dose activity change, negative = inhibition, actives largely listed as inhibitors; 0.56% of 390,000 active; Chromobox protein homolog 1 (Homo sapiens), P83916; AlphaScreen HP1-beta / biotin-H3K9me3 peptide binding; further: nearly all actives have a fitted effect of over 70% in size
Target sequence (P83916 whole entry, looked up): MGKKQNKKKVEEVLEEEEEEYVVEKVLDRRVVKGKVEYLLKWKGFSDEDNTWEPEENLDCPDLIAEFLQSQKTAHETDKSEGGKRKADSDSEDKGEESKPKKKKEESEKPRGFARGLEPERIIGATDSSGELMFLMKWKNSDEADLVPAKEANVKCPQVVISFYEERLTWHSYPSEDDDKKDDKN
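AlphaScreen: HP1-beta (50 nM) preformed 30 min with biotin-H3(1-18)K9me3 peptide (50 nM) in PBS pH 7.4, 0.01% Tween-20. Compound added for 30 min at RT, then streptavidin donor/nickel chelate acceptor beads (10 ug/mL) for 30 min.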
* = called active by the depositor; ? = inconclusive; nt = not tested or not shown; ! = not active in a repeat; [ ] = another dose, or the depositor's remark. The call rests on the fitted dose curve; in most records, active means well fitted inhibition curve with a large enough effect; inconclusive means small, poorly fitted or top-dose-only effect; inactive means no such curve, though single readings can be large or run the other way. Potency means the concentration at half of the fitted maximal effect.

SMILES	G9a inh	L3MBTL1 inh	JMJD2A Tudor inh	BAZ2B inh	HP1b binding inh
O=c1cnnc(N/N=C/c2cccs2)[nH]1	nt	nt	-28%	79µM*	16%[57 µM]
Cc1[nH]c2c(C)cccc2c1CCNS(=O)(=O)c1cccc([N+](=O)[O-])c1	?	-4%	?	50µM*	?
COc1ccc(N2CCN(CCCNC(=O)Cn3c(-c4cccs4)cc4ccccc43)CC2)cc1	10µM*	nt	18µM*	?	-31%
O=C(CCN1C(=O)/C(=C/c2ccc(Cl)cc2)SC1=S)NCCCn1ccnc1	?	nt	-4%	40µM*	47%
CCOC(=O)NC1c2ccccc2Oc2ccccc21	nt	5%	-6%	2%	2%
COc1ccccc1S(=O)(=O)N1CCN(c2nc(-c3cccs3)nc3ccccc23)CC1	nt	nt	-14%	nt	37%
Cc1ccc(NC(=O)CCl)cc1S(=O)(=O)N1CCCCCC1	?	2%	4%	nt	33%
CCSc1ncc(Cl)c(C(=O)N(Cc2ccccc2)c2ccc(OC)cc2)n1	21%[59 µM]	nt	3%	7%	47%
CN1CCc2c(sc(NC(=O)c3ccc(S(=O)(=O)N4CCCC4)cc3)c2C(N)=O)C1	15%	nt	-10%	-2%	25%
O=C(c1cc2cc3ccc(Cl)cc3nc2o1)N1CCN(c2cccc(Cl)c2)CC1	-31%[59 µM]	nt	-22%	nt	5%
COC(=O)c1cccnc1-n1c(=O)c2cccnc2n(CC(=O)Nc2cccc(C)c2)c1=O	19%[59 µM]	nt	-10%	5%	62%
Cc1cccc(C)c1NCc1n[nH]c(=S)n1-c1ccccc1	11µM*	?	40µM*	-25%	23%
CCOCCCNC(=O)NC(CCC(C)C)c1c(-n2cccc2)sc2c1CCN(C)C2 (centres undefined)	-50%[59 µM]	nt	-30%	?	4%
CCn1c(SCC(=O)Nc2ccc(N3CCOCC3)c(Cl)c2)nnc1-c1ccc(N)cc1	45µM*	nt	?	-1%	43%
COc1cccc(NC(=O)Cn2c(CCC(=O)O)ccc2-c2cccs2)c1	-7%	nt	-20%	-22%	-14%
Cc1ccc(/C=N/n2c(C)n[nH]c2=S)o1	?	2%	5µM*	-5%	15%
Cc1ccc(OCc2n[nH]c(=S)n2-c2ccccc2)cc1C	nt	-1%	-17%	-10%	9%
CCN(C(=O)CSc1ncccn1)c1c(N)n(Cc2ccccc2)c(=O)[nH]c1=O	50µM*	2%	-17%	-6%	21%
COc1ccc(C#Cc2cnc(Cl)c3cncnc23)cc1OC	nt	nt	-30%	nt	29%
Cc1ccc(C(c2c(C)[nH][nH]c2=O)c2c(C)[nH][nH]c2=O)cc1[N+](=O)[O-]	?	1%	-9%	-3%	27%
COc1ccc(CNC(=O)c2ccc3c(c2)NC(=O)C(C)S3)cc1 (centres undefined)	10µM*	-9%	-25%	-21%	-15%
Cc1ccc(C2C3=C(CC(C)(C)CC3=O)NC3=C2C(=O)c2ccccc23)cc1 (centres undefined)	14µM*	?	50µM*	32µM*	?
Cc1cc(C)nc(/N=C2\NC(=O)CC(C(=O)O)N2c2ccc(F)c(Cl)c2)n1 (centres undefined)	-45%	-24%	nt	-20%	nt
FC(F)(F)c1cccc(CN2CCN(c3ncccn3)CC2)c1	nt	nt	-16%	nt	50%
O=C(c1ccc2c(c1)N(Cc1ccc(Cl)cc1)C(=O)c1ccccc1S2(=O)=O)N1CCCC1	-34%[59 µM]	nt	-24%	-20%	27%
SMILES	G9a inh	L3MBTL1 inh	JMJD2A Tudor inh	BAZ2B inh	HP1b binding inh
C/C=C/c1ccc(OCCNCc2ccccc2)c(OC)c1	?	1%	-18%	56µM*	?
CCN(Cc1ccccc1)c1ccccc1	nt	nt	14%	nt	73%
Cc1ccc(N(Cc2cccs2)C(=O)c2ccc(OC(C)C)cc2)cc1	65%[59 µM]	nt	48%	18%	79%
Cc1cc(C(=O)CN2C(=O)c3ccccc3S2(=O)=O)c(C)n1CC1CCCO1 (centres undefined)	50µM*	0%	?	-34%	-4%
CCOC(=O)c1ccc2c(c1)N(Cc1cccc([N+](=O)[O-])c1)C(=O)c1ccccc1S2	-33%[59 µM]	nt	-28%	-32%	2%[57 µM]
COc1ccc(-c2cc(-c3ccccc3)c(C#N)c(SCC(=O)O)n2)cc1	nt	nt	2%	nt	60%
CN(C)CCCNCCCNC(=O)/C=N/O	32µM*	nt	?	-6%	12%
COc1cccc(CNCCNC(=O)c2ccco2)c1OC	11µM*	nt	?	50µM*	-18%
S=c1[nH]c(=S)c2[nH]cnc2[nH]1	nt	nt	-28%[57.1 µM]	nt	47%[57 µM]
CC1(C)CC(=O)C(C=NCCN2CCN(C(=O)NC34CC5CC(CC(C5)C3)C4)CC2)=C(O)C1	50µM*	4%	-16%	15%	41%
Fc1ccccc1SCc1nnc(-c2ccccc2Br)o1	-10%	57%	11µM*	84%	-11%
COc1ccc(NC(=O)c2sc3nc4c(cc3c2N)CN(C(C)C)CC4)c(OC)c1	11µM*	nt	?	?	-8%
CSc1nc2c(c(=O)[nH]c(=O)n2C)n1CCCc1ccccc1	71µM*	nt	-5%	-2%	31%
CCS(=O)(=O)N1CCN(Cc2ccncc2)CC1	14µM*	3%	3.5µM*	35µM*	50µM*
O=C(NCc1n[nH]c(=S)n1-c1ccc(F)cc1)c1ccco1	22µM*	nt	22µM*	-7%	28%
O=C(OCC#CCSc1nnc(-c2cccc3ccccc23)o1)c1ccc(SC(F)(F)F)cc1	nt	nt	23%	nt	nt
CC1=C(C(=O)Nc2ccc(C)cc2C)C(c2ccccc2[N+](=O)[O-])n2ncc(C(=O)Nc3ccccc3)c2N1 (centres undefined)	7.1µM*	nt	?	-13%[57.1 µM]	-5%
COC(=O)C(CSCc1ccccc1)NC(=O)CSc1nc(C)cc(=O)[nH]1 (centres undefined)	0%	nt	50µM*	3%	-2%
O=c1c(S(=O)(=O)c2ccccc2)cn(Cc2ccccc2)c2cc(N3CCOCC3)c(F)cc12	-10%[59 µM]	nt	-25%	3%	27%
Clc1cccc(CN2CCC3CC2c2cc(N4CCCCC4)ccc23)c1 (centres undefined)	nt	nt	45µM*	nt	?

Screening data (PubChem BioAssay)
